Data on seven compounds can be found in PubChem BioAssay (Tox21).

“And” between values parts separate entries of the source, which are not always exact repeats. Equal entries are not always repeated. Results filed as inconclusive are left out. Some compounds were tested as several samples or in several runs, with calls that do not always agree. The source made the active and inactive calls. Unless noted, calls come from the whole dose curve; as a rule, active = well fitted curve in the direction sought with a large enough effect in the repeat runs; inconclusive = weak or mixed curves; inactive = no such curve, though single readings can be large; an effect the other way counts as inactive or inconclusive.

Experiment [1] is described as follows: qHTS assay to identify small molecule agonists of the constitutive androstane receptor (CAR) signaling pathway - cell viability counter screen (AID 1224836). Note: nearly all actives have a fitted effect of over 45% in size. In short, it runs like this:
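HepG2-CYP2B6-hCAR, 2500 cells/well, 4 h pre-incubation; cpd 15 conc + PK11195 0.75 uM final; 23 h, 37 C/5% CO2; CellTiter-Fluor, fluorescence.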
(In general: Quantitative high-throughput screening tests each substance at several concentrations.)

A short description of experiment [2]: qHTS assay to identify small molecule antagonists of the constitutive androstane receptor (CAR) signaling pathway - cell viability counter screen (AID 1224837). Note: nearly all actives have a fitted effect of over 45% in size. A digest of the protocol: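 HepG2 cells stably expressing hCAR and a CYP2B6-2.2kb reporter were plated and pre-incubated 4 hr at 37 C/5% CO2, then given compounds at 15 concentrations plus 50 nM CITCO (final). After 23 hr, viability was read by CellTiter-Fluor fluorescence.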

The target in experiment [3] is Nuclear receptor subfamily 1 group I member 3 (Homo sapiens) (UniProt Q14994). The experiment is described as follows: qHTS assay to identify small molecule antagonists of the constitutive androstane receptor (CAR) signaling pathway (AID 1224838). Note: nearly all actives have a fitted effect of over 40% in size. In short, it runs like this:
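HepG2 cells stably co-transfected with hCAR and a CYP2B6-2.2kb luciferase reporter were seeded 4 h before compound addition at 15 concentrations. Cells were stimulated with 50 nM CITCO (final) for 24 h at 37 C; luciferase luminescence was then read.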

Experiment [4] shares this target. The experiment can be described thus: qHTS assay to identify small molecule agonists of the constitutive androstane receptor (CAR) signaling pathway (AID 1224839).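 For activation: HepG2 cells stably carrying human CAR and a CYP2B6 luciferase reporter.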 Note: nearly all actives have a fitted effect of over 15% in size. Note: potency is the fitted concentration of half-maximal effect. In short, it runs like this:
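HepG2-CYP2B6-hCAR cells, 2500/well, 4 h pre-incubation; compounds 15 conc.; PK11195 0.75 uM final; 24 h, 37 C/5% CO2; ONE-Glo luciferase read.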

The nature of experiment [5]: qHTS assay to identify small molecule antagonists of the estrogen related receptor signaling pathway with the pleiotropic PPARgamma coactivator (PGC) from Tox21 10K library - cell viability counter screen (AID 1224840; active = well fitted cell-killing curve with a large enough effect in the repeat runs, not every such curve was filed as active; note: nearly all actives have a fitted effect of over 40% in size). In short, it runs like this:
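PGC/ERR cells were seeded at 2,000 cells/well and left 6 hours at 37 C/5% CO2 before pin-tool addition of compounds in DMSO. After 17.5 hours at 37 C, CellTiter-Fluor was added and fluorescence read 30 minutes later.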

Experiment [6] addresses Thyrotropin receptor (Homo sapiens) (UniProt P16473). The experiment is described as follows: qHTS assay to identify small molecule agonists of the thyroid stimulating hormone receptor (TSHR) signaling pathway (AID 1224843; calls by dose curve; note: nearly all actives have a fitted effect of over 45% in size; note: potency is the fitted concentration of half-maximal effect). A digest of the protocol:
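Cell line HEK293 with TSHR; density 800/well. Exposure 30 min RT. Readout HTRF cAMP (cAMP-d2/anti-cAMP-cryptate), 1 h RT before reading.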

The nature of experiment [7]: qHTS assay to identify small molecule agonists of H2AX (AID 1224845; active = well fitted activation curve with a large enough effect in the signal ratio in the repeat runs, not every such curve was filed as active; the % refers to the signal ratio). A digest of the protocol: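 Wild-type CHO-K1 cells plated overnight, then exposed 3 hr at 37C to compounds at 15 concentrations (0.76% DMSO). Lysed, then HTRF anti-pH2AX(S139)-cryptate/anti-H2AX-d2 detection after 24 hr at room temperature; emissions 665 and 620 nm.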
Experiment [8] is described as follows: qHTS assay to identify small molecule agonists of the hypoxia (HIF-1) signaling pathway (AID 1224846; active = well fitted activation curve with a large enough effect in the signal ratio in the repeat runs, not every such curve was filed as active; the % refers to the signal ratio). In short, it runs like this:
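HRE-bla ME-180 cells (beta-lactamase reporter under hypoxia response element) were plated at 2,000 cells/well in medium with 0.5% dialyzed FBS, rested 5 hrs, then given compounds in DMSO for 17 hrs at 37C, 5% CO2. Reporter induction was read with CCF4-AM FRET substrate.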

Experiment [9] can be described thus: qHTS RealTime-Glo MT Cell Viability Assay in HepG2 cells - 24 hour (AID 1224867). Note: nearly all actives have a fitted effect of over 50% in size. A digest of the protocol:
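Tox21 10K library screened in qHTS format on HepG2 cells carrying RealTime-Glo reagents. Compounds were added after a 5 h preincubation, and the luminescent signal from continuous culture was measured repeatedly during 40 h treatment.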

Experiment [10] in a line: A CellTox Green Cytotoxicity Assay to monitor cytotoxicity in HEK293 cells - 0 hour (AID 1224869). Note: nearly all actives have a fitted effect of over 50% in size. A digest of the protocol: (§1)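 HEK293 cells premixed with CellTox Green dye were seeded at 600 cells/well and left 5 h at 37 C/5% CO2 before pin transfer of 23 nL compound in DMSO. Fluorescence from dye bound to dead-cell DNA was read during 40 h treatment.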
Experiment [11] in a line: qHTS RealTime-Glo MT Cell Viability Assay in HepG2 cells - 40 hour (AID 1224870). Note: nearly all actives have a fitted effect of over 50% in size. In short, it runs like this: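 HepG2 cells mixed with RealTime-Glo MT reagents (NanoLuc plus cell-permeant prosubstrate) were seeded at 600 cells/well, incubated 5 h at 37 C/5% CO2, then pinned with compounds in DMSO; nonlytic luminescence tracked viability during 40 h treatment.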
A short description of experiment [12]: qHTS assay to identify small molecule agonists of the estrogen related receptor signaling pathway with the pleiotropic PPARgamma coactivator (PGC) from Tox21 10K library (AID 1224842). Note: nearly all actives have a fitted effect of over 15% in size. A digest of the protocol:
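PGC/ERR reporter cells (NTP line) were seeded 2,000 per well, rested 6 h at 37 C/5% CO2, then pin-dosed with compounds in DMSO for 18 h at 37 C; luciferase read by One-Glo luminescence after 30 min at room temperature.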

Experiment [13] can be described thus: qHTS assay to identify small molecule antagonists of the estrogen related receptor (ERR) signaling pathway from Tox21 library (AID 1224848). Note: nearly all actives have a fitted effect of over 50% in size. Note: potency is the fitted concentration of half-maximal effect. In short, it runs like this: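 Screening used an ERR reporter line supplied by NTP, exposed for 18 h at 37 C to library compounds delivered in DMSO. Signal was luciferase luminescence developed with ONE-Glo at room temperature for 30 min.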

Experiment [14] in a line: qHTS assay to identify small molecule agonists of the estrogen related receptor (ERR) signaling pathway from Tox21 library (AID 1224849; calls by dose curve; note: nearly all actives have a fitted effect of over 15% in size). The note with it: ERR reporter cell line, ONE-Glo luciferase, 18 h. A digest of the protocol: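 ERR reporter cell line (NTP) seeded, rested 6 h at 37 C/5% CO2, then pinned with Tox21 compounds in DMSO. After 18 h at 37 C, ONE-Glo luciferase luminescence was read following 30 min at room temperature.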

The nature of experiment [15]: qHTS RealTime-Glo MT Cell Viability Assay in HEK293 cells - 32 hour (AID 1224868). Note: nearly all actives have a fitted effect of over 50% in size. Note: potency is the fitted concentration of half-maximal effect. In short, it runs like this:
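Luminescence generated by NanoLuc from substrate produced by living HEK293 cells served as the viability signal. Each value reflects the reading at its stated time point during continuous 40 h compound exposure at 37 C.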

The nature of experiment [16]: qHTS assay to identify small molecule agonists of the hypoxia (HIF-1) signaling pathway - cell viability counter screen (AID 1224844; calls by dose curve; note: nearly all actives have a fitted effect of over 50% in size). In short, it runs like this: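 HRE-bla ME-180 cells in medium with 0.5% dialyzed FBS were preincubated 5 hrs at 37C, exposed to compounds for 17 hrs, then viability was read as CellTiter-Glo luminescence after 30 min at room temperature, in the reporter wells.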

Experiment [17] can be described thus: A CellTox Green Cytotoxicity Assay to monitor cytotoxicity in HEK293 cells - 40 hour (AID 1224871). Note: nearly all actives have a fitted effect of over 45% in size. In short, it runs like this: as §1
Experiment [18] in a line: qHTS assay to identify small molecule antagonists of the estrogen related receptor signaling pathway with the pleiotropic PPARgamma coactivator (PGC) from Tox21 10K library (AID 1224841; call rule not given here; note: potency is the fitted concentration of half-maximal effect). A digest of the protocol:
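PGC/ERR reporter cells were seeded at 2,000 cells/well and held 6 hours at 37 C/5% CO2 before pin-tool addition of compounds in DMSO. After 18 hours at 37 C, One-Glo was added and luminescence read after 30 minutes at room temperature.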

The nature of experiment [19]: qHTS assay to identify small molecule agonists of H2AX - cell viability counter screen (AID 1224847; calls by dose curve; note: top concentration of the series differs between compounds; nearly all actives have a fitted effect of over 30% in size). A digest of the protocol:
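Cells plated first: CHO-K1, 1000 per well in 10% FBS medium, incubated overnight at 37C. Then 15-point compound titration added (final DMSO 0.76%) for 3 hr. Finally CellTiter-Glo added and luminescence read.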
% is set by controls: 0 for no effect and ±100 for the full control effect.

Chain of Thyrotropin receptor (Homo sapiens) (P16473 whole entry, looked up): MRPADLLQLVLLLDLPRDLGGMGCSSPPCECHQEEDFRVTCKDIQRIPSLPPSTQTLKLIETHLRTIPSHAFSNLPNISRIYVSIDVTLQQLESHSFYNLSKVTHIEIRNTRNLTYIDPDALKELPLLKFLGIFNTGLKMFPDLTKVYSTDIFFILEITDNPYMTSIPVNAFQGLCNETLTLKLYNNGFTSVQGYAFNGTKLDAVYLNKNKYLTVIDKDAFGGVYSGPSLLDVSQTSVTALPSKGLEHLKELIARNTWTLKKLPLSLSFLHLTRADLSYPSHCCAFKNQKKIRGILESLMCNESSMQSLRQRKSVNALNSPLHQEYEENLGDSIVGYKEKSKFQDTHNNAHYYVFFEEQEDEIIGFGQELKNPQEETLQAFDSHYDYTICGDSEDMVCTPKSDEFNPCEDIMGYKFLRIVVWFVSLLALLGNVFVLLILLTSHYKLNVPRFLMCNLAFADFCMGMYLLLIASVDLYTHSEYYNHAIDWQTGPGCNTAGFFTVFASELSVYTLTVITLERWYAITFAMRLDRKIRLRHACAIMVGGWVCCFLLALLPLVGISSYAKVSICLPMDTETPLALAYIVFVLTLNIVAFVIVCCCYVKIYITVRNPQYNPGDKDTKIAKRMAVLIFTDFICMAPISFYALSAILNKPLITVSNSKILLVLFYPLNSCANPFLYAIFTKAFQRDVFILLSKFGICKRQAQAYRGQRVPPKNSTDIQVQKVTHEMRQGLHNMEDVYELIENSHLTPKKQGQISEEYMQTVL
Chain of Nuclear receptor subfamily 1 group I member 3 (Homo sapiens) (Q14994 whole entry, looked up): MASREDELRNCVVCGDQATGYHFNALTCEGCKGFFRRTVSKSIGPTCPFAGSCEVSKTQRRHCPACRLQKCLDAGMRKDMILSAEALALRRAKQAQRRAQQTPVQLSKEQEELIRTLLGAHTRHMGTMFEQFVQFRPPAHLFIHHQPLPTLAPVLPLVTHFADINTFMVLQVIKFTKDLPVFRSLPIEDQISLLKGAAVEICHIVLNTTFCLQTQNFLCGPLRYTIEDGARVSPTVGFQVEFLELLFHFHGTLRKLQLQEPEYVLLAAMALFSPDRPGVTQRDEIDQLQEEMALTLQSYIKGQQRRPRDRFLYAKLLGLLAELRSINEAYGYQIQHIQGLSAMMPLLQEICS

In the case of `C/C=C/C=C/C(=O)O`, the Potency entry in [1], in [2], in experiment [3], in experiment [4], in [5] and in [6] was “inactive” throughout. The Potency result in [7], in [9], in [10] and in experiment [11] was “inactive” in each case. The call in experiment [8] was inactive.
Turning to `CCN(Cc1c(F)cccc1Cl)c1c([N+](=O)[O-])cc(C(F)(F)F)cc1[N+](=O)[O-]`, the Potency result in [1], in experiment [2], in experiment [3], in experiment [5], in experiment [12] and in experiment [7] was “inactive” each time. The Potency entry in experiment [9], in experiment [10] and in [11] was “inactive” in each case. Moreover, the Potency in experiment [4] was 7.7 µM (active); in [13], 61.1 µM (active); in experiment [15], 49 µM (active). The result in experiment [8] was inactive. Besides, in [14] (at 92.4 µM (top of the series)), the activity change, positive = activation is -20.2% (inactive).
Consider `CCCC[P+](CCCC)(CCCC)CCCC`, for which the Potency result in experiment [1], in experiment [2], in experiment [3], in experiment [4], in [5] and in [6] was “inactive” throughout. Besides, the Potency entry in [16], in [7], in experiment [9], in experiment [10], in [11] and in experiment [17] was “inactive” each time. Further, the call in [8] was inactive. In [15], the Potency was 19.4 µM (active) and 15.8 µM (active) and 3.89 µM (active).
With `COc1ccc2c(c1)c(CC(=O)O)c(C)n2C(=O)c1ccc(Cl)cc1`, the Potency entry in [1], in experiment [2], in experiment [3], in experiment [4], in experiment [5] and in experiment [12] was “inactive” each time. Further, the Potency result in experiment [6], in experiment [16], in [7], in experiment [9], in experiment [15] and in experiment [10] was “inactive” each time. Moreover, the Potency result in experiment [11] is “inactive”. Besides, the Potency in [18] is 30.8 µM (active) and inactive; in experiment [13], 30.8 µM (active) and inactive. The compound was called inactive in [8]. The activity change, positive = activation in experiment [14] (at 42.5 µM (top of the series)) was -11.8% (inactive); in experiment [14] (at 92.4 µM (top of the series)) it was -34.2% (inactive) and -25.5% (inactive).
As to `C[C@](N)(Cc1ccc(O)c(O)c1)C(=O)O`, the Potency entry in experiment [1], in experiment [2], in experiment [3], in [4], in experiment [5] and in [16] was “inactive” throughout. Further, the Potency entry in experiment [9], in experiment [15], in experiment [10], in experiment [11] and in [17] was “inactive” throughout. Also, the call in experiment [8] was inactive.
Take `NC1CCCCC1`: the Potency entry in [1], in [2], in experiment [3], in [4], in experiment [5] and in [16] was “inactive” each time. Moreover, the Potency entry in experiment [7], in [9], in [15], in experiment [10] and in [11] was “inactive” each time. In addition, the Potency in experiment [6] was 194 nM (active) and inactive. In addition, in experiment [8], the outcome was inactive.
As to `CN1[C@@H]2CC(OC(=O)[C@H](CO)c3ccccc3)C[C@H]1[C@@H]1O[C@@H]12` (some centres undefined), the Potency entry in experiment [1], in experiment [2], in experiment [3], in experiment [4], in experiment [5] and in experiment [6] was “inactive” in each case. In addition, the Potency result in [19], in experiment [9], in [15], in [10], in experiment [11] and in [17] was “inactive” in each case.
